# Several values for one entry are separate records, joined by “and”; a condition that tells them apart may be missing. Equal values may be shown once. Inconclusive results are not listed. A number with no mark means an inactive call. Activity calls are given as the source filed them. The call rests on the fitted dose curve; in most records, active means well fitted curve in the direction sought with a large enough effect; inconclusive means small, poorly fitted or top-dose-only effect, or another doubt; inactive means no such curve, though single readings can be large; an effect the other way counts as inactive or inconclusive. Numbered stars: 1 amine (or outer) side, 2 acyl side, 3 side chain; on linkers, the order of the positions; unused ones are H or OH. Bridge positions count the residues as written; N and C are the ends. Square brackets hold non-standard residues; d marks the D form. Peptide text beside a SMILES is read from it. I, II: the chains in the order shown. Actinocin(9to1) = Cc1c2oc3c(C)ccc(C(=O)[*:1])c3nc-2c(C(=O)[*:2])c(N)c1=O; NMeV = CN[CH](C(=O)O)C(C)C; Sar = CNCC(=O)O
# Tests used:
# [1] = Viability qHTS for spleen associated tyrosine kinase inhibitor (SYKi) naive MV4-11 cells (AID 1963823); further: nearly all actives have a fitted effect of over 40% in size
# Outline: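 Seeding of 500 SYKi-naive MV4-11 cells per well onto pre-dispensed compounds preceded a 72 hr incubation at 37 C. Luminescent CellTiter-Glo signal, read after 10 min at room temperature, reflected viable cells.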
# [2] = Viability qHTS for spleen associated tyrosine kinase inhibitor (SYKi) drug resistant MV4-11 cells (AID 1963824); further: nearly all actives have a fitted effect of over 35% in size
# Outline: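 SYK inhibitor-resistant MV4-11 AML cells, 500 per well, added to predispensed compounds and incubated 72 hr at 37 C, 5% CO2. Viability measured by CellTiter-Glo luminescence after 10 min at room temperature.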
# [3] = Quantitative highthroughput screen to assess conditional lethalithy of NOMO1 cells grown in RPMI1640 with untreated serum (RPMI+s) (AID 1963876); further: nearly all actives have a fitted effect of over 35% in size;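 on Viability: 100% = DMSO wells and 0% = empty wells without cells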
# Outline: (§1)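 Each medium arm—HPLM with 10% dialyzed FBS, or RPMI1640 with 5 mM glucose and 10% untreated or dialyzed FBS—was screened against an 11-point, 3-fold compound titration for 48 h at 37 °C, with CellTiter-Glo luminescence as endpoint.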
# [4] = Quantitative highthroughput screen to assess conditional lethalithy of NOMO1 cells grown in RPMI1640 with dialyzed fetal bovine serum (RPMI+ds) (AID 1963877); further: nearly all actives have a fitted effect of over 30% in size;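 on Viability: series mostly up to about 46 µM; 100% = DMSO control wells and 0% = empty wells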
# Outline: as §1
# [5] = Quantitative highthroughput screen to assess conditional lethalithy of NOMO1 cells grown in Human Plasma-Like Medium with dialyzed fetal bovine serum (HPLM+ds) (AID 1963878); further: nearly all actives have a fitted effect of over 35% in size;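 on Viability: 100% = DMSO wells and 0% = empty wells on each plate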
# Outline: as §1
# [6] = Quantitative highthroughput screen to assess conditional lethalithy of P12 Ichikawa cells grown in Human Plasma-Like Medium with dialyzed fetal bovine serum (HPLM+ds) (AID 1963879); conditions: Potency: viability; further: nearly all actives have a fitted effect of over 35% in size; on Viability: series mostly up to about 46 µM
# Outline: as §1
# [7] = Quantitative highthroughput screen to assess conditional lethalithy of P12 Ichikawa cells grown in RPMI1640 with dialyzed fetal bovine serum (RPMI+ds) (AID 1963880); conditions: Potency: P12-Ichikawa viability; further: nearly all actives have a fitted effect of over 35% in size;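 on Viability: 100% = DMSO wells and 0% = empty wells on each plate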
# Outline: as §1
# [8] = Quantitative highthroughput screen to assess conditional lethalithy of P12 Ichikawa cells grown in RPMI1640 with untreated serum (RPMI+s) (AID 1963881); conditions: Potency: viability; further: nearly all actives have a fitted effect of over 35% in size;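 on Viability: series mostly up to about 46 µM; 100% = DMSO wells and 0% = empty wells without cells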
# Outline: as §1
# [9] = Cellular viability qHTS for adrenocortical cancer (ACC) cell line SW-13 (AID 1963989); conditions: SW-13 ACC cells viability, CellTiter-Glo, 48 h; activity (max response): hits give low values; further: nearly all actives have a fitted effect of over 65% in size;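 on activity (max response): cells grown in serum-free medium with ITS supplement; on the % scale 0 is the no-effect control and ±100 the full control effect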
# Outline: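 SW-13 cells in ITS-supplemented serum-free DMEM were plated overnight, then exposed for 48 h at 37C to compound titrations (up to 46 uM final). Viability was read by CellTiter-Glo luminescence; four-parameter logistic fits gave IC50 and efficacy.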
# [10] = Cellular viability qHTS for adrenocortical cancer (ACC) cell line NCI-H295R (AID 1963990); further: nearly all actives have a fitted effect of over 60% in size;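 on activity change, negative = viability loss: 0% = DMSO only wells and -100% = full killing with cytotoxic reference compound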
# Outline: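 Luminescent ATP read-out (CellTiter-Glo, 20 min RT) after 48 h drug exposure of NCI-H295R cells; a titration up to 46 uM final. Data normalized to doxorubicin (100% inhibition) and DMSO (0%); 4-parameter fit gives IC50, max response.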
# [11] = Quantitative highthroughput screen to assess conditional lethalithy of SEM cells grown in RPMI1640 with dialyzed fetal bovine serum (RPMI+ds) (AID 1963884); further: nearly all actives have a fitted effect of over 35% in size;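 on Viability: series mostly up to about 46 µM; 100% = DMSO control wells and 0% = empty wells without cells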
# Outline: as §1
# [12] = Quantitative highthroughput screen to assess conditional lethalithy of SEM cells grown in Human Plasma-Like Medium with dialyzed fetal bovine serum (HPLM+ds) (AID 1963882); further: nearly all actives have a fitted effect of over 35% in size; on Viability: series mostly up to about 46 µM
# Outline: as §1
# [13] = Quantitative highthroughput screen to assess conditional lethalithy of SEM cells grown in RPMI1640 with unreated serum (RPMI+s) (AID 1963883); further: nearly all actives have a fitted effect of over 35% in size;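 on Viability: 100% = DMSO wells and 0% = empty wells without cells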
# Outline: as §1
# Potency means the concentration at half of the fitted maximal effect.
SMILES,Potency [1],Potency [2],Potency [3],Potency [4],Potency [5],Potency [6],Potency [7],Potency [8],activity (max response) [9],Potency [10],Potency [11],Potency [12],Potency [13],Potency [9],viability (% of control) [1],"viability, % of control [2]","activity change, negative = viability loss [10]"
COc1ccc2cccc(CCNC(C)=O)c2c1,inactive,inactive,inactive,inactive,inactive,inactive,inactive,inactive,13%,inactive,–,–,–,–,–,–,–
CCn1c(-c2nonc2N)nc2cncc(CNC3CCNCC3)c21,2.91 µM (active) and 2.95 µM (active),7.31 µM (active) and 5.25 µM (active),9.35 µM (active),18.7 µM (active),3.72 µM (active),6.62 µM (active),18.7 µM (active),23.5 µM (active),-7.16%,–,10.5 µM (active),–,–,–,–,–,–
CC1(C)CNc2cc(NC(=O)c3cccnc3NCc3ccncc3)ccc21,2.31 µM (active),5.17 µM (active) and 5.9 µM (active),inactive,inactive,inactive,inactive,inactive,inactive,-22.3%,–,–,–,–,–,–,–,–
CCN(CC)Cc1ccc2cc(COC(=O)Nc3ccc(C(=O)NO)cc3)ccc2c1,291 nM (active) and 468 nM (active),206 nM (active) and 372 nM (active),3.72 µM (active),3.72 µM (active),2.96 µM (active),2.35 µM (active),2.35 µM (active),–,–,1.78 µM (active),1.87 µM (active),1.66 µM (active),2.09 µM (active),2.82 µM (active),–,–,–
CC(C)C[C@H](NC(=O)[C@@H](NC(=O)c1cccc(-c2ccccc2)n1)[C@@H](C)O)B(O)O,14.6 nM (active) and 25.7 nM (active),0.0204 µM (active),0.0743 µM (active),0.105 µM (active),0.0662 µM (active),0.0526 µM (active),0.059 µM (active),–,–,0.18 µM (active),0.0148 µM (active),0.0148 µM (active),–,0.285 µM (active),–,–,–
O=C(O)c1ccccc1C(=O)Nc1ccc(-c2ccccc2)cc1,inactive,inactive,inactive,inactive,inactive,inactive,inactive,inactive,-5.47%,inactive,–,–,–,–,–,–,–
N#Cc1c(C2CCNCC2)cc(-c2c(O)cccc2OCC2CC2)nc1N,5.9 µM (active),6.61 µM (active),inactive,inactive,inactive,inactive,inactive,inactive,–,11.2 µM (active),–,–,–,28.2 µM (active),–,–,–
"Cc1c2oc3c(C)ccc(C(=O)NC4C(=O)NC(C(C)C)C(=O)N5CCCC5C(=O)N(C)CC(=O)N(C)C(C(C)C)C(=O)OC4C)c3nc-2c(C(=O)NC2C(=O)NC(C(C)C)C(=O)N3CCCC3C(=O)N(C)CC(=O)N(C)C(C(C)C)C(=O)OC2C)c(N)c1=O (stereo not given) (I: TVP[Sar][NMeV] / II: TVP[Sar][NMeV]; ester I:1-I:C, II:1-II:C; linker I:N-II:N via Actinocin(9to1); configuration not given here)",0.0014 µM (active),0.001 µM (active),inactive,inactive,inactive,inactive,inactive,–,–,–,inactive,inactive,inactive,0.009 µM (active),–,–,–
CCCCCN(C)CCC(O)(P(=O)(O)O)P(=O)(O)O,–,–,inactive,inactive,inactive,inactive,inactive,inactive,-15.6%,–,inactive,–,–,–,73% [at 4.97 µM],78.4% [at 4.97 µM],-3.37% [at 3.81 µM]
C=C(C)[C@@H]1CC[C@]2(C)CC[C@]3(C)[C@H](CC[C@@H]4[C@@]5(C)CC[C@H](O)C(C)(C)[C@H]5CC[C@]43C)[C@@H]12,inactive,inactive,inactive,inactive,inactive,inactive,inactive,–,4.74%,–,inactive,inactive,inactive,–,–,–,–
CCCn1c(=O)c2[nH]c(C34CC5CC3C[C@@H](C5)C4)nc2n(CCC)c1=O,18.6 µM (active),16.6 µM (active),inactive,inactive,inactive,inactive,inactive,–,-4.88%,inactive,inactive,inactive,–,–,–,–,–
CCCCN(CCCC)CCC(O)c1cc2c(Cl)cc(Cl)cc2c2cc(C(F)(F)F)ccc12 (stereo not given),10.6 µM (active),8.41 µM (active),inactive,inactive,inactive,inactive,inactive,13.2 µM (active),–,5.8 µM (active),–,–,–,5.8 µM (active),–,–,–
O=C(CCCCCCC(=O)Nc1ccc([C@H]2O[C@@H](CSc3nc(-c4ccccc4)c(-c4ccccc4)o3)C[C@@H](c3ccc(CO)cc3)O2)cc1)NO,16.4 µM (active),18.4 µM (active),9.35 µM (active),9.35 µM (active),8.33 µM (active),4.69 µM (active),3.32 µM (active),4.69 µM (active),-9.54%,–,6.62 µM (active),–,–,–,–,–,-23.6% [at 9.17 µM]
O=c1cc(O)c(Cl)c[nH]1,inactive,inactive,7.43 µM (active),8.33 µM (active),5.26 µM (active),7.43 µM (active),14.8 µM (active),8.33 µM (active),20.2%,inactive,–,–,–,–,–,–,–
COC(=O)N1CC2(CC2)C[C@H](C(=O)NO)[C@H]1C(=O)N1CCN(c2ccccc2)CC1,inactive,inactive,0.524 µM (active),3.31 µM (active),0.295 µM (active),0.331 µM (active),1.05 µM (active),–,-14.2%,inactive,0.66 µM (active),1.17 µM (active),–,–,–,–,–
COC(=O)C1C2CC3c4[nH]c5cc(OC)ccc5c4CCN3CC2CC(OC(=O)c2cc(OC)c(OC)c(OC)c2)C1OC (stereo not given),16.6 µM (active),11.8 µM (active),inactive,inactive,inactive,inactive,inactive,–,-10.6%,–,inactive,inactive,inactive,–,–,–,–
COc1ccc(C2CC(c3ccccc3)=NN2c2ccc(S(N)(=O)=O)cc2)cc1 (stereo not given),20.9 µM (active),18.6 µM (active),4.18 µM (active),4.18 µM (active),2.64 µM (active),6.62 µM (active),3.72 µM (active),–,–,–,1.66 µM (active),2.35 µM (active),1.18 µM (active),–,–,–,–
CC(C)NCC(O)c1ccc(O)c(O)c1 (stereo not given),inactive,inactive,5.9 µM (active),7.43 µM (active),4.69 µM (active),6.62 µM (active),9.35 µM (active),7.43 µM (active),9.6% and -17.4%,inactive,–,–,–,–,–,–,–
NC(=O)c1noc([C@H](CCCC2CCCCC2)CC(=O)NO)n1,8.2 µM (active),4.17 µM (active),16.6 µM (active),23.5 µM (active),18.7 µM (active),23.5 µM (active),18.7 µM (active),–,–,–,18.7 µM (active),18.7 µM (active),16.6 µM (active),–,–,–,–
Cc1ccc(-n2nc(C(C)(C)C)cc2NC(=O)Nc2ccc(OCCN3CCOCC3)c3ccccc23)cc1,8.2 µM (active),2.59 µM (active),inactive,inactive,inactive,inactive,inactive,–,-16.6%,inactive,9.35 µM (active),10.5 µM (active),0.132 µM (active),–,–,–,–
O=C(Nc1ccccc1Br)N[C@@H]1CCN(c2ccc(C(F)(F)F)cn2)C1,14.8 µM (active),23.5 µM (active),inactive,inactive,inactive,inactive,inactive,–,–,inactive,inactive,inactive,inactive,–,–,–,–
OCCC#Cc1nc(-c2ccc(F)cc2)c(-c2ccncc2)n1CCCc1ccccc1,20.6 µM (active),10.3 µM (active) and 11.8 µM (active),inactive,inactive,inactive,inactive,inactive,–,–,–,18.7 µM (active),inactive,inactive,–,–,–,–
CCC(C)SSc1ncc[nH]1 (stereo not given),9.34 µM (active),8.33 µM (active),18.7 µM (active),23.5 µM (active),14.8 µM (active),18.7 µM (active),13.2 µM (active),18.7 µM (active),–,20 µM (active),–,–,–,–,–,–,–
Cc1cnc(Nc2ccc(CN3CCOCC3)cc2)nc1Nc1cccc(S(=O)(=O)NC(C)(C)C)c1,0.164 µM (active),372 nM (active) and 326 nM (active),4.18 µM (active),4.69 µM (active),4.69 µM (active),2.96 µM (active),4.18 µM (active),–,–,4.47 µM (active),0.166 µM (active),0.743 µM (active),0.469 µM (active),15.8 µM (active),–,–,–
Nc1ncnc2c1ncn2[C@@H]1O[C@H](CO)[C@@H](O)[C@@H]1O,inactive,inactive,9.35 µM (active),8.33 µM (active),5.9 µM (active),7.43 µM (active),14.8 µM (active),–,-11.9%,–,inactive,inactive,–,–,–,–,–
O=c1cc(N2CCOCC2)oc2c(-c3cccc4c3sc3ccccc34)cccc12,1.48 µM (active),1.86 µM (active),inactive,inactive,inactive,inactive,inactive,inactive,–,12.6 µM (active),–,–,–,25.1 µM (active),–,–,–
Cc1ccc(CN2CCNCC2)cc1NC(=O)CNc1ccc(F)c(F)c1,inactive,inactive,inactive,inactive,inactive,inactive,inactive,–,11.8%,inactive,inactive,inactive,inactive,–,–,–,–
CC(C)Cc1ccc(C(C)C(=O)O)cc1 (stereo not given),inactive,inactive,inactive,inactive,inactive,inactive,inactive,inactive,–,inactive,–,–,12.9 µM (active),–,–,–,–
COc1cc2ncnc(Nc3cccc(Br)c3)c2cc1OC,4.68 µM (active),6.51 µM (active) and 5.25 µM (active),inactive,inactive,inactive,inactive,inactive,inactive,–,inactive,–,–,inactive,–,–,–,–

# From PubChem BioAssay (NCATS)
